14 molecules from PubChem BioAssay (NCI) can be followed below.

This is part of a sample that, as a whole, favours compounds with a hit. Of some 83,000 tested, about 20% had one in any assay.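 Note: values are percent growth. 100 is the growth of untreated cells, values between 100 and 0 indicate rising inhibition; between -100 and 0 indicates cell death.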 Unmarked numbers belong to inactive results. Active and inactive are the calls of the source. Rule for the calls: active = growth percent below 10; inactive = the rest.

For the test, the system named is MDA-MB-468 breast. Description: NCI-60 one-dose screen, 48 h (100 = growth as untreated, 0 = no growth, -100 = all killed). The following applies: 10 µM unless noted.
On to `CN1CCN(c2ccc(-c3ccc4ncc(C#N)c(Nc5ccc(F)c(Cl)c5)c4c3)cc2)CC1`, for which the growth is 1.52% (active). For `Cc1c(Cl)cccc1NC(=O)CCCl`, the growth was 108%. Regarding `COc1cccc2c1Cc1ccccc1-2`, the growth is 99%.

Take `COc1cc(OC)cc(-c2n/c(=C\c3c(O)[nH]c4ccc(Cl)cc34)cc3c2=Nc2ccccc2-3)c1`: the growth was 98.1%. In the case of `NS(=O)(=O)c1ccc(Nc2nc(N/N=C/c3ccccn3)nc(Nc3ccccc3)n2)cc1`, the growth is -29.7% (active). `C=C1C(=O)O[C@H]2[C@H]1CC/C(COC(=O)NCc1cn(C)c3ccccc13)=C\CC[C@@]1(C)O[C@@H]21`: the growth was -38.4% (active). In the case of `COC(=O)C(N)CC(C)C` (centres undefined), the growth is 98%. For the molecule `CC(=O)c1nc2ccccc2n1CC(=O)c1cccc(Cl)c1`, the growth was 32.7%. With `CC(=O)[C@@H]1CC[C@]2(C(N)=O)CC[C@]3(C)[C@H](CC[C@@H]4[C@@]5(C)CCCNC(C)(C)[C@@H]5CC[C@]43C)[C@@H]12`, the growth is 82.2%. Under `Cc1ccc(-c2cc3c(SCC(=O)Nc4cc(C(F)(F)F)ccc4Cl)nccn3n2)cc1` stands -19.3% (active).

`CC[C@H](Nc1ncnc2nc[nH]c12)c1nc2cccc(CC(=O)c3ccc(C(=O)NO)cc3)c2c(=O)n1-c1ccccc1`: the growth was 60.8%.

As to `CCC(c1cccc(Br)c1)C(C(=O)O)c1ccc(OC)cc1` (centres undefined), the growth was 102%.

`O=C(/C(=C\c1ccc([N+](=O)[O-])cc1)S(=O)Cc1ccc(F)cc1)c1ccc(F)cc1` (centres undefined): the growth is 16.3%. The figure for `CCCCCCCCn1ccc2cc(NC(=O)CN3CCN(c4nc(C)cc(N5CCCCC5)n4)CC3)ccc21` is 73.2%.
